Here are results for 10 molecules from paper PMC5540273 (PLoS ONE, 2017).

“And” between values parts separate entries of the source, which are not always exact repeats. Equal values may be shown once. Read-outs that look alike come from different tables or passages of the source.

Conditions in all cases: concentration: 1 μM, replicates: in singlicate, n = 1
Assay [1] concerns EPHA3.
Assay [2] has as its system EPHA4.
The test system of assay [3] is EPHA5.
For assay [4], the system named is EPHA6.
Assay [5] relates to EPHA7.
In assay [6] the test system is EPHA8.
In assay [7] the test system is EPHB1.
Assay [8] has as its system EPHB2.
In assay [9] the test system is EPHB3.
Assay [10] has as its system EPHB4.
Assay [11] has as its system EPHB6.
For assay [12], the system named is ERBB2.
In assay [13] the test system is ERBB3.
Assay [14] has as its system ERBB4.
In assay [15] the test system is T1, ERK1.
T1 construct: gene MAPK3

Assay [16] relates to T2, ERK2.
T2 construct: gene MAPK1

Assay [17] relates to T3, ERK3.
T3 construct: gene MAPK6

For assay [18], the system named is T4, ERK4.
T4 construct: gene MAPK4

Assay [19] relates to T5, ERK5.
T5 construct: gene MAPK7

The test system of assay [20] is T6, ERK8.
T6 construct: gene MAPK15
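Also: KINOMEscan kinase panel screen.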

In the case of `CCc1ccnc(/C=C/c2n[nH]c3cc(Sc4ccccc4C(=O)NC)ccc23)c1`, the “%Inh” value in assay [1] turned out to be 0%; in [2] it was 1%; in [3], 5%; in [4] it was 0%; in assay [5] it was 2%; in [6] it was 7%. Moreover, the “%Inh” value turned out to be 4% in assay [7]; 0% in [8]; 0% in assay [9]; 0% in [10]; 35% in assay [11]; 2% in assay [12]. Also, the “%Inh” value in assay [13] amounted to 0%; in assay [14], 21%; in [15], 0%; in assay [16], 5%; in [17] it was 0%; in assay [18] it was 9%. Also, the “%Inh” value in assay [19] and in assay [20] was 0% each time.

With `CC(C)(CN)c1nc(-c2ccc(Cl)c(O)c2)c(-c2ccncc2)[nH]1.O=C(O)C(F)(F)F` [SB-477794], the “%Inh” value in assay [1] (1 µM) was 50% and 61%; in assay [2] (1 µM) it was 42% and 23%; in assay [3] (1 µM) it was 0% and 2%; in [4] (1 µM) it was 74% and 63%; in assay [5] (1 µM), 35% and 20%; in [6] (1 µM), 87% and 85%. Also, the “%Inh” value in assay [7] (1 µM) was 45% and 20%; in assay [8] (1 µM), 37% and 30%; in assay [9] (1 µM), 35% and 14%; in assay [10] (1 µM), 24% and 38%; in assay [11] (1 µM), 2% and 28%; in [12] (1 µM), 83% and 80%. For the same molecule, the “%Inh” value is 42% and 45% in assay [13] (1 µM); 26% and 35% in assay [14] (1 µM); 0% and 11% in assay [15] (1 µM); 0% in assay [16]; 20% and 0% in assay [17] (1 µM); 13% and 20% in [18] (1 µM). Moreover, the “%Inh” value was 32% and 56% in [19] (1 µM); 0% in [20].

Take `COC(=O)Nc1nc2cc(Oc3ccc(NC(=O)Nc4cc(F)ccc4F)cc3)ccc2[nH]1.Cl` [GW701424]: the “%Inh” value is listed as 8% in assay [1]; 37% in assay [2]; 1% in assay [3]; 75% in assay [4]; 16% in assay [5]; 75% in [6]. In addition, the “%Inh” value in assay [7] is recorded as 37%; in assay [8], 68%; in assay [9], 1%; in [10] it was 53%; in assay [11], 5%; in assay [12], 43%. Also, the “%Inh” value in [13] is 26%; in assay [14], 27%; in assay [15], 0%; in [16] it was 3%; in [17], 8%; in [18], 0%. Moreover, the “%Inh” value in assay [19] and in assay [20] was 0% each time.

`COc1ccc(Nc2nccc(N3CCC(NC(=O)Nc4cc(C)ccc4C)C3)n2)cc1` (centres unmarked) [GSK1379741]: the “%Inh” value in assay [1] is on record as 0%; in assay [2], 12%; in [3] it was 0%; in assay [4] it was 0%; in [5], 5%; in assay [6], 2%. Besides, the “%Inh” value in assay [7] is reported as 14%; in [8], 27%; in assay [9], 8%; in assay [10], 9%; in assay [11], 0%; in assay [12] it was 6%. Besides, the “%Inh” value in [13] stood at 0%; in [14] it was 52%; in [15], 0%; in assay [16], 0%; in assay [17] it was 0%; in assay [18], 1%. Further, the “%Inh” value in assay [19] and in [20] was 0% throughout.

In the case of `CSc1ccc(-c2cc3ncnc(SCC(=O)O)c3s2)cc1`, the “%Inh” value in assay [1] is reported as 0%; in assay [2], 5%; in [3], 13%; in assay [4], 6%; in assay [5] it was 0%; in [6], 0%. The “%Inh” value is recorded as 4% in assay [7]; 0% in assay [8]; 15% in assay [9]; 18% in [10]; 33% in assay [11]; 22% in [12]. Also, the “%Inh” value was determined as 7% in assay [13]; 0% in assay [14]; 0% in assay [15]; 19% in assay [16]; 0% in [17]; 14% in [18]. The “%Inh” value in [19] was 2%; in assay [20], 18%.

`CN1c2ccc(CNc3ccc(F)cc3)cc2-c2c(cnn2C)S1(=O)=O`: the “%Inh” value in [1], in assay [2], in assay [3], in assay [4], in assay [5] and in assay [6] was 0% each time. Moreover, the “%Inh” value in assay [7] is 0%; in assay [8] it was 17%; in [9] it was 0%; in assay [10], 1%; in assay [11], 0%; in assay [12], 13%. Also, the “%Inh” value in assay [13] was determined as 9%; in assay [14], 0%; in assay [15], 0%; in [16] it was 0%; in assay [17], 0%; in [18] it was 0%. Further, the “%Inh” value in assay [19] and in [20] was 0% throughout.

As for `O=c1cc(N2CCOCC2)nc2n(Cc3cccc(F)c3)ccn12` [GSK2297430], the “%Inh” value in assay [1] was found to be 0%; in assay [2], 10%; in assay [3] it was 0%; in assay [4], 10%; in assay [5], 4%; in [6], 13%. Also, the “%Inh” value in [7] is 0%; in [8], 0%; in assay [9], 14%; in [10], 17%; in [11], 0%; in assay [12] it was 0%. Besides, the “%Inh” value in [13] worked out at 0%; in assay [14], 0%; in assay [15] it was 15%; in assay [16], 6%; in [17] it was 14%; in [18] it was 0%. Further, the “%Inh” value in assay [19] is reported as 0%; in assay [20] it was 6%.

In the case of `COc1ccc(Nc2ncc(C#N)c(Nc3ccccc3C(N)=O)n2)cc1N1CCN(C)CC1.Cl` [GSK1558669], the “%Inh” value in [1] is given as 95%; in assay [2] it was 61%; in assay [3] it was 35%; in [4] it was 86%; in assay [5], 81%; in [6] it was 29%. Moreover, the “%Inh” value in assay [7] is 98.6%; in assay [8], 59%; in [9] it was 28%; in assay [10] it was 76%; in assay [11], 98.3%; in assay [12] it was 80%. Also, the “%Inh” value in assay [13] amounted to 96.6%; in [14], 88%; in assay [15] it was 7%; in [16], 0%; in assay [17] it was 100%; in assay [18], 100%. Moreover, the “%Inh” value in assay [19] worked out at 99.9%; in assay [20], 98.9%.

As for `NS(=O)(=O)c1cccc(-c2ccc3nccc(-c4cccc(S(N)(=O)=O)c4)c3c2)c1` [GW867253], the “%Inh” value is 11% in [1]; 0% in [2]; 2% in assay [3]; 0% in assay [4]; 0% in assay [5]; 4% in assay [6]. Further, the “%Inh” value is 0% in assay [7]; 0% in [8]; 0% in assay [9]; 0% in assay [10]; 0% in [11]; 11% in assay [12]. Also, the “%Inh” value in assay [13] came out at 0%; in assay [14], 7%; in assay [15] it was 0%; in assay [16], 0%; in assay [17], 0%; in assay [18], 0%. In addition, the figures for the “%Inh” value in assay [19] and in assay [20] were 0% and 1%, respectively.

On to `Cl.Cl.Cl.Fc1ccc(-c2ncn(C3CCNCC3)c2-c2ccnc(Nc3ccccc3)n2)cc1` [SB-238039], for which the “%Inh” value is 34% and 25% in assay [1] (1 µM); 8% and 0% in assay [2] (1 µM); 7% and 10% in assay [3] (1 µM); 18% and 0% in [4] (1 µM); 0% in assay [5]; 10% in assay [6]. Besides, the “%Inh” value in assay [7] (1 µM) is 31% and 0%; in [8] (1 µM), 25% and 0%; in assay [9], 0%; in [10], 0%; in [11] (1 µM), 3% and 0%; in assay [12] (1 µM), 92% and 79%. Besides, the “%Inh” value in [13] (1 µM) is 67% and 7%; in assay [14] (1 µM), 47% and 46%; in [15] (1 µM), 60% and 11%; in [16] (1 µM), 37% and 26%; in assay [17] (1 µM) it was 0% and 18%; in [18] it was 0%. Besides, the “%Inh” value in [19] (1 µM) was 46% and 0%; in assay [20] (1 µM) it was 0% and 10%.
